Several values for one entry are separate records, joined by “and”; a condition that tells them apart may be missing. Equal entries are not always repeated. Records with an inconclusive call do not appear. A number with no mark means an inactive call. Activity calls are given as the source filed them. Unless noted, the call rests on the fitted dose curve; in most records, active means well fitted curve in the direction sought with a large enough effect in the repeat runs; inconclusive means weak or mixed curves; inactive means no such curve, though single readings can be large; an effect the other way counts as inactive or inconclusive.

Assay [1] can be described thus: qHTS assay to identify aromatase inhibitors - cell viability counter screen (AID 743084).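 Further: cells stimulated with testosterone during compound exposure; nearly all actives have a fitted effect of over 55% in size.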 Further: potency means the concentration at half of the fitted maximal effect. Background: qHTS replaces the single test concentration by a dilution series.
Assay [2] deals with Aryl hydrocarbon receptor (Homo sapiens) (UniProt P35869). Nature of the assay: qHTS assay to identify small molecule that activate the aryl hydrocarbon receptor (AhR) signaling pathway (AID 743085). Further: nearly all actives have a fitted effect of over 15% in size. Further: potency means the concentration at half of the fitted maximal effect.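 On activation: HG2L7.5c1 human HepG2 liver cells with stably integrated DRE-driven firefly reporter; series mostly up to about 70 µM.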 In short, it runs like this: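 Luminescence (ONE-Glo) from a dioxin-responsive-element luciferase reporter in HG2L7.5c1 HepG2 cells after 24 hr compound exposure at 37C; viability measured by CellTiter-Fluor fluorescence beforehand.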

Assay [3] in a line: qHTS assay to identify small molecule that activate the aryl hydrocarbon receptor (AhR) signaling pathway - cell viability counter screen (AID 743086). Further: nearly all actives have a fitted effect of over 45% in size. Further: potency means the concentration at half of the fitted maximal effect.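 On viability change, negative = cytotoxic: HepG2 liver cells carrying the AhR DRE luciferase reporter; series mostly up to about 70 µM.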 In short, it runs like this: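 HepG2-AhR-luc (HG2L7.5c1) cells, 4000/well, were preincubated 5 h at 37C, exposed to compound in qHTS format for 24 hr at 37C, then given CellTiter-Fluor for 30 min; viability was read as fluorescence in the reporter wells.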

For assay [4], the target named is Peroxisome proliferator-activated receptor gamma (Homo sapiens) (UniProt P37231). Nature of the assay: qHTS assay to identify small molecule agonists of the peroxisome proliferator-activated receptor gamma (PPARg) signaling pathway (AID 743094; active means well fitted activation curve with a large enough effect in the signal ratio in the repeat runs, not every such curve was filed as active; the % refers to the signal ratio). In short, it runs like this: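 Agonism was assessed in a beta-lactamase reporter system, HEK293H cells with a stably integrated UAS-bla construct under PPARg control; the 17 h treatment at 37C preceded a 1 h room-temperature FRET substrate read.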

Assay [5] is described as follows: qHTS assay to identify small molecule antagonists of the peroxisome proliferator-activated receptor gamma (PPARg) signaling pathway - cell viability counter screen (AID 743194). Further: nearly all actives have a fitted effect of over 55% in size. In short, it runs like this:
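PPARg-UAS-bla HEK293H cells were plated, rested 5 h at 37 C, then treated with compounds plus rosiglitazone (50 nM final) for 17 h at 37 C; viability was then read by CellTiter-Glo luminescence after 30 min at room temperature.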

A short description of assay [6]: qHTS assay for small molecule agonists of the antioxidant response element (ARE) signaling pathway (AID 743202; active means well fitted activation curve with a large enough effect in the signal ratio in the repeat runs, not every such curve was filed as active; the % refers to the signal ratio; further: potency means the concentration at half of the fitted maximal effect). In short, it runs like this:
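Steps: seed ARE-bla HepG2 cells (2,000/well); incubate 5 h at 37 C; add compounds by pin tool; incubate 16 h at 37 C; add FRET substrate; read fluorescence after 2 h at RT.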

A short description of assay [7]: qHTS assay for small molecule agonists of the antioxidant response element (ARE) signaling pathway - cell viability counter screen (AID 743203; calls by dose curve; further: nearly all actives have a fitted effect of over 55% in size; further: potency means the concentration at half of the fitted maximal effect). Put shortly: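 ATP content via CellTiter-Glo luminescence served as the viability measure. Cells: ARE-bla HepG2, 2,000 per well. Exposure: 16 hrs, 37C/5% CO2.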
The nature of assay [8]: qHTS assay for small molecule activators of the heat shock response signaling pathway (AID 743210; active means well fitted activation curve with a large enough effect in the signal ratio in the repeat runs, with a control signal flat, not every such curve was filed as active; the % refers to the signal ratio;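 further: HeLa cells with beta-lactamase reporter driven by heat shock elements; series mostly up to about 63 µM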). In short, it runs like this:
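Activation of heat shock element-controlled beta-lactamase expression is measured in HeLa cells by LiveBLAzer FRET fluorescence, with compound exposure lasting 5 h at 37 C and substrate loading 2.5 h at room temperature.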

Assay [9] can be described thus: qHTS assay for small molecule activators of the heat shock response signaling pathway - cell viability counter screen (AID 743209). Further: nearly all actives have a fitted effect of over 50% in size. Put shortly:
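Compounds dissolved in DMSO were added to overnight-plated HSE-bla HeLa cells and left 5 h at 37 C. Cell viability was quantified by luminescence using CellTiter-Glo.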

In assay [10] the target is Peroxisome proliferator-activated receptor gamma (Homo sapiens) (UniProt P37231). Nature of the assay: qHTS assay to identify small molecule antagonists of the peroxisome proliferator-activated receptor gamma (PPARg) signaling pathway (AID 743191; calls by dose curve; further: series mostly up to about 63 µM; nearly all actives have a fitted effect of over 30% in size). In short, it runs like this:
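GeneBLAzer PPARg UAS-bla HEK293H cells carrying a UAS-driven beta-lactamase reporter were plated at 3000 cells/well, preincubated 5 h at 37C, then given compound for 17 h at 37C; LiveBLAzer B/G FRET substrate was read after 1 h at room temperature.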
On the % scale 0 is the no-effect control and ±100 the full control effect.

Aryl hydrocarbon receptor (Homo sapiens), sequence (P35869 whole entry, looked up): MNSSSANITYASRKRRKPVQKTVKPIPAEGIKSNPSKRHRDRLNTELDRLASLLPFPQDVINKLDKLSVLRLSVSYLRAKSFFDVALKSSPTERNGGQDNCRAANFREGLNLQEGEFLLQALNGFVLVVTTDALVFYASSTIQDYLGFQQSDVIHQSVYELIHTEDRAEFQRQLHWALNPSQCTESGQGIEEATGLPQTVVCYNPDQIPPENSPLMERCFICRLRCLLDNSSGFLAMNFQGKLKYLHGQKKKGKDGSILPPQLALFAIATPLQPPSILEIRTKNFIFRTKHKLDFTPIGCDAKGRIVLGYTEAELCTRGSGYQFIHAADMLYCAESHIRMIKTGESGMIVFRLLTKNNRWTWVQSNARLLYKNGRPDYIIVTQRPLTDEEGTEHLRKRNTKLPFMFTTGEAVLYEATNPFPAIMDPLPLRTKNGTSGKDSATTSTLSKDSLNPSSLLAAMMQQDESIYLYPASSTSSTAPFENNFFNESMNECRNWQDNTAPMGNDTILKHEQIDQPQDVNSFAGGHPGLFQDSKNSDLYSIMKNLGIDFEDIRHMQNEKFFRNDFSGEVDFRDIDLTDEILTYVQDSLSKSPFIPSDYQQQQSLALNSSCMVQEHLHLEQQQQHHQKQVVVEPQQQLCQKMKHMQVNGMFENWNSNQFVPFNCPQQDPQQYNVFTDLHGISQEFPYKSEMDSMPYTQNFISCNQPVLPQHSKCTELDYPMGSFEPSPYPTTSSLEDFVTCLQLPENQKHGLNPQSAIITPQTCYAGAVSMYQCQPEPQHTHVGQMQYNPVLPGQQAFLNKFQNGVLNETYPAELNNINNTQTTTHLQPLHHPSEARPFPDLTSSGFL
Peroxisome proliferator-activated receptor gamma (Homo sapiens), sequence (P37231 whole entry, looked up): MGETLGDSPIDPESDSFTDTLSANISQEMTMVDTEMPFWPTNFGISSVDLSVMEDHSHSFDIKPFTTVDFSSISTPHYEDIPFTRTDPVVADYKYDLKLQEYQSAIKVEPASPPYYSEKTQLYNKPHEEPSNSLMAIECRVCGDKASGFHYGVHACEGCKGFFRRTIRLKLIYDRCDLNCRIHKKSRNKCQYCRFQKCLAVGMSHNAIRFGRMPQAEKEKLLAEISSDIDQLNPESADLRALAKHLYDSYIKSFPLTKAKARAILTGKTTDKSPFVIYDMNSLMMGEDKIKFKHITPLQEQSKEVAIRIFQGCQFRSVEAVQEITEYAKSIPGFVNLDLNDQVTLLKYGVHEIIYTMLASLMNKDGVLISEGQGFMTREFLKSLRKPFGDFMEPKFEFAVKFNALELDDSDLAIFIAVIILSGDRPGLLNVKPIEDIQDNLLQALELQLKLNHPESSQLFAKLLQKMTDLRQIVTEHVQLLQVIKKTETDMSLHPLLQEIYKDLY

In the case of `O=C(Nc1ccccc1)Nc1ccccc1`, the Potency result in assay [1], in assay [3], in assay [4], in assay [5], in [6] and in assay [7] was “inactive” in each case. For the same molecule, the Potency result in assay [8] is “inactive”. For the same molecule, the Potency in assay [2] is 30.8 µM (active).

As for `Cc1cc2nc3ccc(=[N+](C)C)cc-3sc2cc1N`, the Potency in assay [1] was 26.6 µM (active); in [2] it was 4.22 µM (active); in assay [3] it was 9.44 µM (active); in assay [6], 2.11 µM (active); in assay [7], 11.9 µM (active). In addition, the Potency entry in [4] is “inactive”.

As for `CC(C)c1nnc2ccc(-c3ocnc3-c3cc(F)ccc3F)cn12`, the Potency result in assay [1], in assay [2], in [3], in assay [4], in assay [5] and in [7] was “inactive” each time. Moreover, the Potency entry in assay [9] and in assay [8] was “inactive” each time.

As to `CC(C)C(OC(=O)c1ccccc1)C(C)(C)COC(=O)c1ccccc1` (stereo not given), the Potency result in assay [1], in assay [2], in [3], in assay [4], in assay [5] and in [6] was “inactive” each time. Moreover, the Potency result in assay [7], in assay [9] and in assay [8] was “inactive” throughout.

With `OC/C(Br)=C(\Br)CO`, the Potency entry in assay [1], in assay [2], in assay [4], in assay [10], in assay [5] and in [6] was “inactive” in each case. In addition, the Potency entry in assay [7], in [9] and in assay [8] was “inactive” each time.

Regarding `Cc1cc(O)c2c(O)c3c(O)cccc3cc2c1`, the Potency entry in [1], in assay [3], in [5], in assay [9] and in assay [8] was “inactive” in each case. Also, the Potency in [2] was 2.66 µM (active); in assay [6], 11.9 µM (active).

Turning to `CNCCCC1c2ccccc2C=Cc2ccccc21`, the Potency entry in [1], in assay [2], in assay [3], in assay [5], in assay [7] and in [9] was “inactive” in each case. Besides, the Potency result in assay [8] was “inactive”.

On to `CC(=N\O)/C(C)=N/O`, for which the Potency result in assay [1], in assay [2], in assay [4], in assay [10], in [5] and in assay [7] was “inactive” in each case. Besides, the Potency result in [9] and in assay [8] was “inactive” each time.

In the case of `C[C@]12CCC(=O)C=C1C=C[C@@H]1[C@@H]2CC[C@@]2(C)[C@H]1CC[C@@]21CCC(=O)O1`, the Potency entry in assay [1], in assay [2], in [3], in assay [5], in assay [7] and in assay [9] was “inactive” throughout. Further, the Potency entry in assay [8] is “inactive”. In addition, in assay [6], the Potency is 11.9 µM (active).

Turning to `Brc1cc(-c2ccc(Br)c(Br)c2Br)cc(Br)c1Br`, the Potency result in [1], in assay [3], in assay [5], in assay [7], in [9] and in assay [8] was “inactive” each time. Moreover, the Potency in assay [2] is 8.5 µM (active).

For `C[Si]1(C)O[Si](C)(C)O[Si](C)(C)O1`, the Potency result in assay [1], in [2], in [4], in assay [10] and in assay [5] was “inactive” in each case.

As to `Nc1nc(Cl)nc2c1ncn2[C@@H]1O[C@H](CO)[C@@H](O)[C@@H]1F`, the Potency result in [1], in [2], in assay [3], in [5], in assay [7] and in assay [9] was “inactive” in each case. Moreover, in assay [8], the Potency result is “inactive”.

Turning to `COC(OC)(C(=O)c1ccccc1)c1ccccc1`, the Potency entry in assay [1], in [2], in assay [4], in [10], in assay [5] and in [6] was “inactive” throughout. The Potency entry in [9] is “inactive”.

Consider `Cc1cc(C(=C2C=CC(=Nc3ccc(S(=O)(=O)O)cc3S(=O)(=O)O)C=C2)c2ccc(Nc3ccc(S(=O)(=O)O)cc3)cc2)ccc1N`, for which the Potency entry in assay [1], in [2], in assay [4], in [10], in assay [5] and in assay [6] was “inactive” in each case. The Potency result in assay [7], in [9] and in assay [8] was “inactive” in each case.

Regarding `CC(COc1ccc(C(C)(C)C)cc1)OS(=O)OCCCl` (stereo not given), the Potency result in assay [1], in [2], in [4], in assay [10], in assay [5] and in assay [6] was “inactive” in each case. For the same molecule, the Potency result in assay [7], in assay [9] and in assay [8] was “inactive” in each case.

`CC(C)(C)CC(C)(C)c1ccc(OCCO)cc1`: the Potency in assay [1] is 33.5 µM (active) and 30.5 µM (active). Besides, the Potency entry in assay [2], in assay [4], in assay [10], in assay [5], in [7] and in assay [9] was “inactive” in each case.

For the molecule `CCOc1cc(N)c(Cl)cc1C(=O)NCC1CN(Cc2ccc(F)cc2)CCO1` (stereo not given), the Potency entry in [1], in assay [3], in [5], in [7] and in assay [8] was “inactive” each time. In addition, the Potency in [2] was 0.266 µM (active).

For the molecule `CC1CN(c2cc3c(cc2F)c(=O)c(C(=O)O)cn3-c2ccc(F)cc2F)CCN1` (stereo not given), the Potency result in assay [1], in assay [2] and in assay [4] was “inactive” in each case. The ratio activity, negative = inhibition in [10] was 15.7% [at 5.95 µM]. In addition, the activity change, negative = cytotoxicity was 5.03% [at 5.95 µM] in [5] and -28.5% [at 5.95 µM] in [9]. Further, the activation in assay [6] was 0.815% [at 8.36 µM]; in assay [8] it was 0.895% [at 5.95 µM]. For the same molecule, the viability change, negative = cytotoxic in [7] was -0.948% [at 8.36 µM].

In the case of `O=C1NCCN1`, the Potency entry in assay [1], in [2], in assay [4], in assay [10], in assay [5] and in assay [6] was “inactive” in each case. The Potency result in assay [7] and in [9] was “inactive” in each case.

As to `CCN(CC)CCNC(=O)c1ccc(NC(C)=O)cc1`, the Potency result in [1], in assay [2], in [4], in assay [10], in assay [5] and in assay [6] was “inactive” throughout. Further, the Potency entry in [7] and in assay [9] was “inactive” each time.

Consider `CCCCCCCCCCOS(=O)(=O)O`, for which the Potency result in [1], in assay [2], in assay [3], in assay [5], in assay [7] and in assay [8] was “inactive” each time.

As for `CCCCC(=O)O[C@]1(C(=O)CO)CC[C@H]2[C@@H]3CCC4=CC(=O)CC[C@]4(C)[C@H]3[C@@H](O)C[C@@]21C`, the Potency result in assay [1], in assay [2], in [3], in [5], in [6] and in assay [9] was “inactive” throughout. Moreover, the Potency result in assay [8] is “inactive”.

For `C[C@@H]1C[C@H]2[C@@H]3CCC4=CC(=O)C=C[C@]4(C)[C@@]3(F)[C@@H](O)C[C@]2(C)[C@@]1(O)C(=O)CO`, the Potency entry in assay [1], in [2], in assay [3], in [5], in [6] and in [7] was “inactive” in each case. The Potency entry in [9] and in [8] was “inactive” each time.

For the molecule `CC1CC(=O)NN=C1c1ccc(NCC(C)(C)NCC(O)COc2cc(Cl)ccc2C#N)cc1` (stereo not given), the Potency entry in assay [1], in assay [3], in [5], in assay [6], in [7] and in assay [9] was “inactive” in each case. For the same molecule, the Potency result in assay [8] is “inactive”. The Potency in assay [2] is 6.68 µM (active).

`O=c1[nH]c2ccc(S(=O)CCN3CCC(Cc4ccc(F)cc4)CC3)cc2o1` (stereo not given): the Potency result in assay [1], in [2], in [3], in assay [5], in assay [7] and in assay [9] was “inactive” throughout.

With `CCOC(=O)c1ccccc1OC`, the Potency result in assay [1], in assay [2], in [4], in assay [10], in [5] and in [6] was “inactive” throughout. Besides, the Potency entry in [9] and in assay [8] was “inactive” in each case.

`CC1(C)O[C@@H]2C[C@H]3[C@@H]4CCC5=CC(=O)C=C[C@]5(C)[C@H]4[C@@H](O)C[C@]3(C)[C@]2(C(=O)CO)O1`: the Potency result in [1], in assay [2], in [3], in [5], in [6] and in assay [7] was “inactive” in each case. Besides, the Potency result in assay [8] was “inactive”.

As to `CN1C(=O)CC(C)(c2ccccc2)C1=O` (stereo not given), the Potency entry in [1], in assay [2], in assay [4], in [10], in assay [5] and in assay [6] was “inactive” in each case. For the same molecule, the Potency result in assay [7] and in assay [9] was “inactive” in each case.
